From PubChem BioAssay AID455 (Sanford-Burnham Center for Chemical Genomics, 2006)
About 20 (0.2%) of roughly 10,000 compounds were called active.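 How the source made its calls: active means a compound raising TNF-alpha-driven VCAM-1 surface staining, with its hit status upheld on visual or statistical review; inactive means the rest, including hits rejected on review.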 The full list was thinned out, with actives kept by preference.

Experiment: enhancers of VCAM-1 display on endothelial cells, cell-based, plate reader, pooled HUVEC, TNFa stimulus (AID 455);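 on augmentation: 0% = TNFa plus DMSO wells and 100% = a visually confirmed top hit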
Conditions: HUVEC TNFa-induced VCAM-1 immunofluorescence; stronger effect = higher value,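 tested at 5 µM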

Compound	augmentation
O=C(CCCOc1ccc(Cl)cc1Cl)N1CCC2(CC1)OCCO2	inactive
O=C(Cn1ncc2c3ccccc3n(Cc3ccc(F)cc3)c2c1=O)N1CCC2(CC1)OCCO2	inactive
COc1ccccc1/C=C1/C(=N/O)C2CCN1CC2	81.5% (active)
Cc1cccc(N2CCc3c2nc2ccccc2c3N)c1	inactive
COc1ccc(C2SCC(=O)Nc3c2c(=O)[nH]n3C2CCCCCC2)cc1OC (stereo not given)	inactive
